Compound activity: PubChem BioAssay, National Center for Advancing Translational Sciences (NCATS)
NPR1 antag: Natriuretic polypeptide receptor (hNpr1) antagonism - Primary qHTS; HEK293 hNpr1 GloSensor cGMP, ANP-stimulated luminescence; Potency, µM (doses to about 46.3 µM), for inactives: top-dose activity change, negative = inhibition, actives largely listed as inhibitors; AID 1347048, 2019; Atrial natriuretic peptide receptor 1 (Homo sapiens), P16066; 76,000 tested, 1.6% active; calls by dose curve; further: nearly all actives have a fitted effect of over 60% in size
Target sequence (P16066 whole entry, looked up): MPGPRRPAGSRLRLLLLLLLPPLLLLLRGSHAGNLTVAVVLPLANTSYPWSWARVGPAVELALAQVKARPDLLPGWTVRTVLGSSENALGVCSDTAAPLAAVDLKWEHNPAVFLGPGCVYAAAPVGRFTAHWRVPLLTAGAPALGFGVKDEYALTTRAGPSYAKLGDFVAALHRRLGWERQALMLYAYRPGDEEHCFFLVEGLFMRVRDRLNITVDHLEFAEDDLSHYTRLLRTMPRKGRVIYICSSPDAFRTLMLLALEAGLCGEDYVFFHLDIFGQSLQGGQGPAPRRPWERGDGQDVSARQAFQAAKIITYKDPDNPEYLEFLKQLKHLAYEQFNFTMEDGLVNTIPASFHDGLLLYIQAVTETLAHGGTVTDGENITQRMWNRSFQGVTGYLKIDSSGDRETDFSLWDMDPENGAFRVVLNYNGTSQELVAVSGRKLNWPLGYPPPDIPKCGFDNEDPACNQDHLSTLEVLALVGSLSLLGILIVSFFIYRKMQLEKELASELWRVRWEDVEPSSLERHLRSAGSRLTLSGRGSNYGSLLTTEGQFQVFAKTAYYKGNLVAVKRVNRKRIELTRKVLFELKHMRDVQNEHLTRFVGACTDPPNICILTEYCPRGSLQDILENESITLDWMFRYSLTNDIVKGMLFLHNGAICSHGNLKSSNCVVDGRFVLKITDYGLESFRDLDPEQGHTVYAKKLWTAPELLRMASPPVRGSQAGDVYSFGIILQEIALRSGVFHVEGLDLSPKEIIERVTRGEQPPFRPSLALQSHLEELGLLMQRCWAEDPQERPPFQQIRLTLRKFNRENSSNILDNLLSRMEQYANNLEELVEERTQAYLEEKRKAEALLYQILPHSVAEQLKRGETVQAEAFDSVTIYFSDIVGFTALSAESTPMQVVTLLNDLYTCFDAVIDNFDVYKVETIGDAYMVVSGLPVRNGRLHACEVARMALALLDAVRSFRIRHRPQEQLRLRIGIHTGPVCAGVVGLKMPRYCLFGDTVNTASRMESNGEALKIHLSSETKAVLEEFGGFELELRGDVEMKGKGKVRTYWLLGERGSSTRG
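HEK293 cells stably expressing human Npr1 and cGMP GloSensor pGS-40F, loaded 2 h with 2% GloSensor reagent, given compound 30 min at room temperature. Luminescence read before and 20 min after 0.1 nM hNppA.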
3T3 cytotox: Cytotoxic Profiling in NIH 3T3 Cell Line of Diverse Libraries Using Quantitative High-Throughput Screening; NIH 3T3 viability, CellTiter-Glo ATP luminescence, 48-72 h; Potency, µM (titrated, usually from 96.7 µM), for the others: at the top dose activity change, negative = cytotoxicity, hits mostly inhibitors; 94,000 tested, 4.3% active; AID 1345082, 2018; further: nearly all actives have a fitted effect of over 55% in size
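First NIH 3T3 cells are plated at 400 cells/well; next compound is pinned in; then plates incubate 48 or 72 hr at 37 °C; finally CellTiter-Glo is added and luminescence read after 10 min.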
FLuc inh: Firefly luciferase inhibition profiling of diverse chemical library using quantitative high-throughput screening; 76,000 tested, 2.5% active; purified P. pyralis luciferase, luminescence, biochemical; Luciferin 4-monooxygenase (Photinus pyralis), P08659; Potency, µM (highest dose often 115 µM), actives largely listed as inhibitors; further: nearly all actives have a fitted effect of over 65% in size
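Purified P. pyralis luciferase (10nM final) in 50mM Tris acetate pH 7.5, 10mM Mg acetate, 0.01% Tween-20, 0.05% BSA with 10uM D-luciferin and 10uM ATP. Compounds titrated qHTS. Luminescence imaged on CCD.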
HEK293 tox: Cytotoxic Profiling in HEK 293 Cell Line of Diverse Libraries Using Quantitative High-Throughput Screening | HEK 293 viability, ATP luminescence (CellTiter-Glo), 48-72 h | Potency, µM (doses to about 115 µM), for inactives: at the highest dose activity change, negative = cytotoxicity, most hits filed as inhibitors | 94,000 tested, 6.6% active | AID 1345083, 2018; further: nearly all actives have a fitted effect of over 60% in size
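ATP-coupled CellTiter-Glo luminescence served as viability read-out, recorded 10 min after reagent addition at room temperature. HEK 293 cells, 250 cells/well, had been incubated with pintool-transferred compound for 48 or 72 hr at 37 degree Celsius.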
An asterisk follows results filed as active; i = inactive; ? = inconclusive; nt = not tested or not shown; ! = repeats disagree; [ ] = remark or other dose. Only some compounds are listed: those with a hit (about 11% of all), similar ones and a draw of the others. Unless noted, the call rests on the fitted dose curve; in most records, active means well fitted curve in the direction sought with a large enough effect; inconclusive means small, poorly fitted or top-dose-only effect, or another doubt; inactive means no such curve, though single readings can be large; an effect the other way counts as inactive or inconclusive. On the % scale 0 is the no-effect control and ±100 the full control effect; potency means the concentration at half of the fitted maximal effect.

SMILES	NPR1 antag	3T3 cytotox	FLuc inh	HEK293 tox
C=CCNC(=O)[C@@H]1Cc2cn(Cc3c(C)noc3C)c3cccc(c23)[C@H](CC(C)C)N1	0.5%[70.6 µM]	112µM*	i	100µM*
Cc1cccc(-c2cccc(CN3CCC(NC(=O)c4ccccc4)CC3)c2)c1	nt	25.1µM*	nt	35.5µM*
Cc1ccc(C(=O)N2CCC(Cc3nc(C(C)C)no3)CC2)cc1C	?	44.7µM*	i	?
O=C(Cc1ccccn1)N1CCCC(c2nn(-c3cccc(Cl)c3)c(=O)[nH]2)C1 (centres undefined)	14.2%	-1.9%	i	i
O=C(NC1CCN(Cc2cccc(-c3ccc(F)c(F)c3)c2)CC1)c1ccc(Cl)nc1	nt	25.1µM*	nt	?
Cc1ccccc1C(=O)N1CC(N2C(=O)c3c(c(C)nn3-c3ccccc3)C2C(C)C)C1 (centres undefined)	nt	?	nt	50.1µM*
COCCNC(=O)c1ccc(CC2CCN(C(=O)CCc3c(C)nn(C)c3C)CC2)cc1	-22.1%	?	i	?
COc1ccc(-c2ccc3c(c2)C(=O)N2CCN(C(=O)CC(C)(C)C)C[C@@H]2C(=O)N3)cc1	-1.4%[70.6 µM]	?	i	?
COc1ccccc1C(=O)N1CCC(Cc2nc(-c3ccccc3)no2)CC1	?	?	i	?
COC(=O)[C@@H]1Cc2ncn(Cc3ccc(Cl)cc3)c2CN1Cc1cccs1	?	89.1µM*	i	?
CN(Cc1ccccc1)C(=O)Cc1ccc(N(Cc2ccccc2)C(=O)c2ccco2)cc1	-23.5%	?	i	?
CC(C)C1CN(C(=O)c2n[nH]c3c2CCC3)CCC(=O)N1CC1CC1 (centres undefined)	5.2%	-22.6%	i	-6.5%
Cc1ccc(S(=O)(=O)N2CCCC(CCC(=O)O)C2)cc1 (centres undefined)	1.3%	?	i	6.8%
COCC1CN(C2CCC2)CC12CCN(S(=O)(=O)c1cccnc1)CC2 (centres undefined)	-15.0%	?	i	?
CCOC(=O)C1(Cc2ccccc2Cl)CCN(C(=O)c2ccsc2)CC1	-11.2%	-24.5%	25.1µM*	79.4µM*
O=C(c1ccccc1Cl)N1CCc2nc(-c3ccc(Cl)cc3)nc(-c3ccccc3)c2C1	-2.1%	?	?	25.1µM*
CCOCCn1c(=O)[nH]c2cc(C(=O)NCCc3ccc(C)s3)ccc21	3.9%	-24.5%	39.8µM*	?
CN(C)c1ccc(C(=O)NC2CCCN(c3cc(-c4ccccc4)[nH]n3)C2)cc1 (centres undefined)	-14.4%	?	28.2µM*	?
Cc1ccc(C(=O)N2CCN(c3nccc(Nc4ccccc4F)n3)CC2)cc1	nt	?	nt	44.7µM*!
CCC1=C(C(=O)OC)C(c2ccc(C)cc2C)N2C(CC(=O)N3CCCC3)=CSC2=N1 (centres undefined)	?	-31.2%	i	?
O=C(NC1CCCCCC1)C1(CCO)CCN(c2ncccn2)C1 (centres undefined)	nt	-4.8%	nt	-2.4%
COCCNC(=O)C[C@@H]1C[C@@H](C(C)C)[C@H](CNS(=O)(=O)c2ccccc2)C=C1C	-3.7%[70.6 µM]	112µM*	i	-22.1%[172 µM]
CN(C)c1ccc(C(=O)NC2CCN(c3cc(-c4ccc(F)cc4)[nH]n3)C2)cc1 (centres undefined)	-18.7%	?	i	?
O=C(O)c1ccc(CN2C[C@@H](F)[C@@H](OCc3nc4ccc(C(F)(F)F)cc4[nH]3)C2)cc1	1.2%	-12.7%	i	-4.9%
CN(C)c1cccc(C(=O)NCC2CCN(c3cc(-c4ccc(Cl)cc4)[nH]n3)CC2)c1	-27.4%	39.8µM*	?	?
SMILES	NPR1 antag	3T3 cytotox	FLuc inh	HEK293 tox
COCCC1(N(C)C)CCN(C(=O)c2ccccn2)CC1	nt	i	nt	i
COc1ccc(-c2nn(-c3ccccc3)cc2CN2CCCC(C)(O)C2)c(F)c1 (centres undefined)	-0.4%	?	i	89.1µM*
CCn1nccc1C(=O)N1C[C@@H]2CCCN3CCC[C@@H]([C@H]23)[C@H]1CCCC(=O)Nc1ccccc1	1.9%	1.1%	i	-3.5%
Cc1nc(-c2ccc(F)cc2)n(Cc2ccc(F)cc2F)c(=O)c1CCO	-0.9%	?	i	?
CC(C)(C)c1nnc(NC(=O)NCc2ccncc2)s1	2.6%	?	i	-0.5%
Cc1ccc(C(=O)N2CCc3nc(-c4ccc(Cl)cc4)nc(-c4ccccc4)c3C2)cc1	0.5%	?	?	50.1µM*!
COc1ccc(-c2noc([C@@H]3CCCN3C(=O)c3ccc(C)cc3)n2)cc1OC	4.5%	-29.1%	i	?
COCCCn1c(=O)c(C(=O)N2CCN([S+](=O)([O-])c3c(C)noc3C)CC2)nc2cccnc21	nt	-20.4%	nt	i
O=[S+]([O-])(NC1CCN(c2nccc(Nc3ccccc3F)n2)CC1)c1cccs1	nt	44.7µM*	nt	44.7µM*
